We go through 3 compounds from PubChem BioAssay (EPA / NIEHS).

Several values for one entry are separate records, joined by “and”; a condition that tells them apart may be missing. Equal entries are not always repeated. Activity calls are given as the source filed them. How the source made its calls: active means hit-call score of the fitted dose curve at least 0.9, where 1 is the maximum; inactive means score below 0.9.

Read-out in assay [1]: Interleukin-1 alpha (IL1a), IL1A (gene 3552)
Description: BSK_KF3CT_IL1a: BioMAP Diversity Plus: KF3CT Assay for Interleukin-1 alpha (IL1a) Biomarker Activity (AID 2283070). The following applies: primary human keratinocytes with fibroblasts; actives raise or lower the signal. The procedure, abridged: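 Primary skin co-culture (keratinocytes, foreskin fibroblasts), 24 h exposure; ELISA for IL-1a; bidirectional curve fit vs DMSO.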

Read-out in assay [2]: TIMP metallopeptidase inhibitor 2 (TIMP2), TIMP2 (gene 7077)
Description: BSK_KF3CT_TIMP2: BioMAP Diversity Plus: KF3CT Assay for TIMP metallopeptidase inhibitor 2 (TIMP2) Biomarker Activity (AID 2283071). The conditions noted are these: primary human keratinocytes with fibroblasts; actives raise or lower the signal. The procedure, abridged: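 ELISA readout of TIMP-2 in keratinocyte plus foreskin fibroblast co-cultures (human skin primary cells), 24 h post-dose. Gain or loss of signal fitted relative to DMSO.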

Read-out in assay [3]: Transforming growth factor beta 1 (TGFb1), TGFB1 (gene 7040)
Put plainly: BSK_KF3CT_TGFb1: BioMAP Diversity Plus: KF3CT Assay for Transforming growth factor beta 1 (TGFb1) Biomarker Activity (AID 2283072). The following applies: primary human keratinocytes with fibroblasts; actives raise or lower the signal. The procedure, abridged: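 Read-out: ELISA for TGF-b1 in keratinocyte/foreskin fibroblast human skin co-culture, 24 h after dosing; bidirectional curve fit vs DMSO baseline; gain or loss of signal scored.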

Read-out in assay [4]: C-C motif chemokine 2 (Homo sapiens) (UniProt P13500)
Put plainly: BSK_KF3CT_MCP1: BioMAP Diversity Plus: KF3CT Assay for Monocyte Chemoattractant Protein 1 (MCP1/CCL2) Biomarker Activity (AID 2283073). The conditions noted are these: primary human keratinocytes with fibroblasts; actives raise or lower the signal. The method, boiled down: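 ELISA read-out of MCP-1, 24 h post-dose, in primary human skin keratinocytes co-cultured with fibroblasts. Parallel SRB staining monitors cytotoxicity; changes fitted both directions relative to DMSO.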

Read-out in assay [5]: Matrix Metallopeptidase 9 (MMP9), MMP9 (gene 4318)
Put plainly: BSK_KF3CT_MMP9: BioMAP Diversity Plus: KF3CT Assay for Matrix Metallopeptidase 9 (MMP9) Biomarker Activity (AID 2283074).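 On AC50: MMP9 protein level quantified by ELISA in the co-culture.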 The conditions noted are these: primary human keratinocytes with fibroblasts; actives raise or lower the signal. The method, boiled down: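 ELISA read-out of MMP-9 at 24 h post-dosing in a co-culture of human skin keratinocytes and foreskin fibroblasts. Gain or loss of signal was fitted in both directions against DMSO.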

Read-out in assay [6]: urokinase plasminogen activator (uPA), PLAU (gene 5328)
Put plainly: BSK_KF3CT_uPA: BioMAP Diversity Plus: KF3CT Assay for urokinase plasminogen activator (uPA) Biomarker Activity (AID 2283075). The following applies: primary human keratinocytes with fibroblasts; actives raise or lower the signal. The procedure, abridged: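 Skin co-culture (keratinocytes + foreskin fibroblasts), human primary; 24 h post-dose; uPA by ELISA; gain/loss fit vs DMSO baseline.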

Read-out in assay [7]: CD40, CD40 (gene 958)
Description: BSK_LPS_CD40: BioMAP Diversity Plus: LPS Assay for CD40 Biomarker Activity (AID 2283076). The conditions noted are these: primary human HUVEC with PBMC; actives raise or lower the signal. The procedure, abridged:
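In the LPS system of human endothelial cells with peripheral blood mononuclear cells, CD40 levels were read by ELISA 24 h post-treatment. Signal changes in either direction were fitted against the DMSO baseline, with parallel SRB protein staining.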

Read-out in assay [8]: E-selectin (Homo sapiens) (UniProt P16581)
Description: BSK_LPS_Eselectin: BioMAP Diversity Plus: LPS Assay for Eselectin Biomarker Activity (AID 2283077). The following applies: primary human HUVEC with PBMC; actives raise or lower the signal. The procedure, abridged:
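E-selectin ELISA on LPS-stimulated endothelial cell/PBMC co-cultures, read 24 h post-treatment; gains and losses fitted against DMSO. Parallel SRB staining (0.1% SRB after 10% TCA fixation, 560 nm) flags overt cytotoxicity.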

The nature of assay [9]: BSK_LPS_SRB: Viability Assessment in the BioMAP Diversity Plus: LPS Assay (AID 2283079).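 Further: total protein by sulforhodamine B absorbance as a cytotoxicity measure; measured one day after compound addition.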 The conditions noted are these: primary human HUVEC with PBMC. The procedure, abridged:
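SRB viability endpoint: cells fixed with 10% TCA, stained with 0.1% SRB, read at 560 nm, 24 h post-dose. HUVEC/PBMC co-culture; signal change in either direction scored relative to DMSO.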

Read-out in assay [10]: Interleukin-1 alpha (IL1a), IL1A (gene 3552)
Description: BSK_LPS_IL1a: BioMAP Diversity Plus: LPS Assay for Interleukin-1 alpha (IL1a) Biomarker Activity (AID 2283080). The conditions noted are these: primary human HUVEC with PBMC; actives raise or lower the signal. The method, boiled down:
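Readout is IL-1a level by ELISA, 24 h post-dose, fitted as gain or loss relative to DMSO. System: LPS-activated human primary co-culture of vascular endothelium and peripheral blood mononuclear cells, with parallel SRB total-protein cytotoxicity.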

Read-out in assay [11]: Monocyte Chemoattractant Protein-1 (MCP1), CCL2 (gene 6347)
Put plainly: BSK_LPS_MCP1: BioMAP Diversity Plus: LPS Assay for Monocyte Chemoattractant Protein-1 (MCP1) Biomarker Activity (AID 2283081).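 On AC50: secreted MCP-1 protein quantified by ELISA in culture supernatant.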 The following applies: primary human HUVEC with PBMC; actives raise or lower the signal. The procedure, abridged: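 Secreted MCP-1 read by ELISA at 24 h post-dosing in an LPS-activated co-culture of endothelial cells with peripheral blood mononuclear cells. Fits run in both directions, DMSO as baseline; parallel SRB staining tracks overt cytotoxicity.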

A short description of assay [12]: BSK_LPS_PGE2: BioMAP Diversity Plus: LPS Assay for Prostaglandin E2 (PGE2) Biomarker Activity (AID 2283082).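 On AC50: secreted prostaglandin E2 measured by ELISA in LPS-stimulated co-culture.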 The conditions noted are these: primary human HUVEC with PBMC; actives raise or lower the signal. The procedure, abridged:
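ELISA read-out of PGE2 from human umbilical vein endothelial cells co-cultured with peripheral blood mononuclear cells under LPS, 24 h post-dose. Gain or loss of signal scored relative to DMSO baseline.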

Read-out in assay [13]: Macrophage colony-stimulating factor (MCSF), CSF1 (gene 1435)
Description: BSK_LPS_MCSF: BioMAP Diversity Plus: LPS Assay for Macrophage colony-stimulating factor (MCSF) Biomarker Activity (AID 2283083). The following applies: primary human HUVEC with PBMC; actives raise or lower the signal. The procedure, abridged: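 Bidirectional fitting against DMSO was applied to M-CSF levels read by ELISA at 24 h post-dose. The system pairs human umbilical vein endothelium with peripheral blood mononuclear cells; parallel SRB staining tracked cytotoxicity.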

Read-out in assay [14]: Tumor necrosis factor (Homo sapiens) (UniProt P01375)
Put plainly: BSK_LPS_TNFa: BioMAP Diversity Plus: LPS Assay for Tumour Necrosis Factor alpha (TNFa) Biomarker Activity (AID 2283085). The following applies: primary human HUVEC with PBMC; actives raise or lower the signal. The procedure, abridged: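 HUVEC/PBMC co-culture, LPS-stimulated; 24 h post-dose; TNFa by ELISA; gain or loss of signal fitted bidirectionally vs DMSO baseline.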

Read-out in assay [15]: Vascular cell adhesion molecule 1 (VCAM1), VCAM1 (gene 7412)
Put plainly: BSK_LPS_VCAM1: BioMAP Diversity Plus: LPS Assay for Vascular cell adhesion molecule 1 (VCAM1) Biomarker Activity (AID 2283086). The conditions noted are these: primary human HUVEC with PBMC; actives raise or lower the signal. The procedure, abridged:
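ELISA read-out of VCAM-1 at 24 h post-dosing in an LPS-driven HUVEC/PBMC primary human co-culture; gain or loss of signal fitted bidirectionally against DMSO baseline. Cytotoxicity tracked in parallel cultures by SRB total-protein staining.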

Read-out in assay [16]: CD38, CD38 (gene 952)
Put plainly: BSK_SAg_CD38: BioMAP Diversity Plus: SAg Assay for CD38 Biomarker Activity (AID 2283087). The conditions noted are these: primary human HUVEC with PBMC; actives raise or lower the signal. The method, boiled down: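 Measures CD38 on a human endothelial/PBMC co-culture driven by SEB and TSST-1, 24 h after compound exposure, using ELISA with fluorescence detection; DMSO defines baseline for bidirectional curve fitting.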

Read-out in assay [17]: CD69, CD69 (gene 969)
Put plainly: BSK_SAg_CD69: BioMAP Diversity Plus: SAg Assay for CD69 Biomarker Activity (AID 2283089).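 On AC50: cell surface CD69 protein quantified by ELISA with fluorescence detection.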 The conditions noted are these: primary human HUVEC with PBMC; actives raise or lower the signal. The procedure, abridged: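 ELISA, fluorescence read-out: CD69 on human umbilical vein endothelial cell + PBMC co-culture, 24 h post-dosing. Gain or loss of signal fitted bidirectionally against DMSO baseline.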

Read-out in assay [18]: Interleukin-8 (IL8), CXCL8 (gene 3576)
Description: BSK_LPS_IL8: BioMAP Diversity Plus: LPS Assay for Interleukin-8 (IL8) Biomarker Activity (AID 2283078). The following applies: primary human HUVEC with PBMC; actives raise or lower the signal. The procedure, abridged:
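ELISA read-out of IL-8 after 24 h chemical treatment of LPS-activated endothelial/PBMC human primary co-cultures. Changes either up or down relative to DMSO; overt cytotoxicity checked by sulforhodamine B staining in parallel wells.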

Read-out in assay [19]: Tissue Factor, F3 (gene 2152)
Put plainly: BSK_LPS_TissueFactor: BioMAP Diversity Plus: LPS Assay for Tissue Factor Biomarker Activity (AID 2283084). The following applies: primary human HUVEC with PBMC; actives raise or lower the signal. The method, boiled down: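 Compound was added to an endothelial cell/PBMC co-culture, and after 24 h tissue factor (CD142) was read by ELISA. Gain or loss of signal was fitted against a DMSO baseline, and parallel SRB staining (560 nm) tracked overt cytotoxicity.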

Read-out in assay [20]: CD40, CD40 (gene 958)
Put plainly: BSK_SAg_CD40: BioMAP Diversity Plus: SAg Assay for CD40 Biomarker Activity (AID 2283088). The conditions noted are these: primary human HUVEC with PBMC; actives raise or lower the signal. The method, boiled down: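 CD40 is measured by fluorescence ELISA in an endothelial/PBMC primary human co-culture at 24 h post-dose. Fitting is bidirectional, DMSO baseline. Parallel SRB staining (560 nm) flags cytotoxicity.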

Sequence of Tumor necrosis factor (Homo sapiens) (P01375 whole entry, looked up): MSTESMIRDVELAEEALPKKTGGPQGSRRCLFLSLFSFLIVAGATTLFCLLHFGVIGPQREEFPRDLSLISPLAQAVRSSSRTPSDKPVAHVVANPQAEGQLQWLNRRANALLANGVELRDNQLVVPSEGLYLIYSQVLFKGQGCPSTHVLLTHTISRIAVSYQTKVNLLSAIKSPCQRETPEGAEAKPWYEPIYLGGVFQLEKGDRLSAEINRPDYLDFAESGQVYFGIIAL
Sequence of E-selectin (Homo sapiens) (P16581 whole entry, looked up): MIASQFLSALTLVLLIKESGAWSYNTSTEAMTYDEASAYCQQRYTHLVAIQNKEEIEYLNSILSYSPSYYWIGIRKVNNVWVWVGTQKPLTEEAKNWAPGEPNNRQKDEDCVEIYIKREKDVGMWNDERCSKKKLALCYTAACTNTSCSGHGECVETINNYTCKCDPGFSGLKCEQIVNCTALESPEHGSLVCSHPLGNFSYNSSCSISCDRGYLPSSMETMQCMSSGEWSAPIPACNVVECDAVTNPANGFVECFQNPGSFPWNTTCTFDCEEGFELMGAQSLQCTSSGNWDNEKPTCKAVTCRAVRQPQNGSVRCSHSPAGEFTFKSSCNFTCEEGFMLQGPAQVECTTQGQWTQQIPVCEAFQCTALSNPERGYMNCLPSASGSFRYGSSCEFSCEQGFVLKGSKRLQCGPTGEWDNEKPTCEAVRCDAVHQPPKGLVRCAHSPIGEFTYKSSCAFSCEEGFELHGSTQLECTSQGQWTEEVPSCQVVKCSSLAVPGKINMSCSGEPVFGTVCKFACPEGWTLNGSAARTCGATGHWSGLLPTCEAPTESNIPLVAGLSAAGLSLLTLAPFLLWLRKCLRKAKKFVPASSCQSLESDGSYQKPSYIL

For orientation: AC50 means the concentration giving half of the maximal activity seen. `Oc1c(Cl)cc(Cl)c(Cl)c1Cl`: the result in [1], in assay [6], in assay [10], in [12] and in [14] was inactive. The AC50 in [2] was 11.4 µM (active); in assay [3], 20 µM (active); in assay [4], 20 µM (active); in assay [5], 20 µM (active); in [7], 20 µM (active); in assay [8] it was 30.7 µM (active). Also, the AC50 was 20 µM (active) in [9]; 31.5 µM (active) in [11]; 26 µM (active) in assay [13]; 20 µM (active) in [15]; 20 µM (active) in assay [16]; 27.8 µM (active) in [17].

For `COc1ccc(C(=O)c2ccccc2)c(O)c1`, the outcome in assay [1], in [2], in assay [3], in [4], in [7] and in assay [8] was inactive. The outcome in assay [18], in assay [9], in assay [10], in assay [11], in [13] and in [19] was inactive. Moreover, the result in [14], in assay [15], in assay [16], in assay [20] and in [17] was inactive. Further, the AC50 is 20 µM (active) in assay [5] and 4.59 µM (active) in assay [12].

For `Oc1ccccc1Cc1ccccc1O`, the result in assay [1], in assay [2], in assay [4], in [5], in assay [7] and in [8] was inactive. Also, the result in assay [18], in assay [9], in [10], in assay [11], in [13] and in assay [14] was inactive. Further, the result in assay [15], in assay [16] and in assay [17] was inactive. In addition, the AC50 in assay [12] is 2.47 µM (active) and 1.8 µM (active).
